# Data: publication PMC7862700, “An all-to-all approach to the identification of sequence-specific readers for epigenetic DNA modifications on cytosine”
# How the values were obtained:
# Experiment in all cases: DAPPL (digital affinity profiling via proximity ligation, sequencing); 10 mM Tris-HCl pH 7.5, 50 mM NaCl, 1 mM DTT, 4% glycerol, room temperature, 30 min; GST-TFs on glutathione beads, 16-mer random dsDNA library, 0.1% formaldehyde crosslink after washing; high values mean tight binding
# Details in all cases: protein: recombinant; tags: N-terminal GST; dsDNA, one strand shown
# FLI1 = target: T1, FLI1 (Homo sapiens, UniProt Q01543 1-452)
# T1 sequence: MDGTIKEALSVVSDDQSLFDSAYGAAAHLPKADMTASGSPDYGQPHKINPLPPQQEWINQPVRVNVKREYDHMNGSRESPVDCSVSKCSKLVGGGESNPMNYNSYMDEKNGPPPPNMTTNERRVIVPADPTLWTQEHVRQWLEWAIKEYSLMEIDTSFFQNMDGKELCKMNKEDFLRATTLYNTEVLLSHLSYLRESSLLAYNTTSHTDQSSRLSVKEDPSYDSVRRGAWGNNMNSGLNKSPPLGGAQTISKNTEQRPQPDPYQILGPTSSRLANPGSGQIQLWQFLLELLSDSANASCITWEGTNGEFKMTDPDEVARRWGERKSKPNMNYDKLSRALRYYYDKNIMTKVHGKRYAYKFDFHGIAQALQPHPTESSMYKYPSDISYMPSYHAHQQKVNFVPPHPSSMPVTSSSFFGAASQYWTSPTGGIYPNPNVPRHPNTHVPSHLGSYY
# Procedure, shortened: (§1)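 Yeast served to express human transcription factors as GST fusions, which were then captured on glutathione beads and labelled with DNA barcodes. Pooled with a tag-only sample, they were incubated with 200 nmole of a 16-mer random double-stranded DNA library for 30 min at room temperature in Tris/NaCl/DTT/glycerol buffer, washed, crosslinked with 0.1% formaldehyde, ligated by proximity, amplified by PCR and sequenced. Dividing each hexamer's read frequency for a factor by its frequency for the tag-only sample gives the binding signal.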
# ELK1 = target: T2, ELK1 (Homo sapiens, UniProt P19419 1-428)
# T2 sequence: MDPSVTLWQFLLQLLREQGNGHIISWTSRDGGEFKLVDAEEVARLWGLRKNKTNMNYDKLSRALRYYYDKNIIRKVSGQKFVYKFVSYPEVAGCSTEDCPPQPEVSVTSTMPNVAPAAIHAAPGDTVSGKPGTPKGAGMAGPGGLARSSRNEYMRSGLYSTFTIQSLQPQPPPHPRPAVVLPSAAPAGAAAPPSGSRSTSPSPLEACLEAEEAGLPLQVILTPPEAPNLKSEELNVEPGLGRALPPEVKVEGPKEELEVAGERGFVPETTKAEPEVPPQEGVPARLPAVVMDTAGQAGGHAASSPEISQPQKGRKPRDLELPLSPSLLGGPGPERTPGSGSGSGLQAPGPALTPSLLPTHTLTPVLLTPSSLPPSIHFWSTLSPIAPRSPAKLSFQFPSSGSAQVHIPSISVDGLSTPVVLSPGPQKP
# Procedure, shortened: as §1
# GABPA = target: T3, GABPA (Homo sapiens, UniProt Q06546 1-454)
# T3 sequence: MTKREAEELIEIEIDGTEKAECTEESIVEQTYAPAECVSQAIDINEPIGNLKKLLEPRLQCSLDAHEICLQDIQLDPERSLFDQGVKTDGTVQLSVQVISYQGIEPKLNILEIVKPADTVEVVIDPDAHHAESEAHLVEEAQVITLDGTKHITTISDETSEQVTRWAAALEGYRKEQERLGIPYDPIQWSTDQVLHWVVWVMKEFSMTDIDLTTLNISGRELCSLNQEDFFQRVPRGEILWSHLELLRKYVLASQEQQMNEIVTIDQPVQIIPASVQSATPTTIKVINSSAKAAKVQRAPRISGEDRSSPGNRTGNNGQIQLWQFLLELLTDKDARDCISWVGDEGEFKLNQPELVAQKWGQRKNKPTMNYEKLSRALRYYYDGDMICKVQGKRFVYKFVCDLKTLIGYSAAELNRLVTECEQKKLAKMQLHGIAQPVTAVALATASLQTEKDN
# Procedure, shortened: as §1
# ERG = target: T4, ERG (Homo sapiens, UniProt P11308 1-479)
# T4 sequence: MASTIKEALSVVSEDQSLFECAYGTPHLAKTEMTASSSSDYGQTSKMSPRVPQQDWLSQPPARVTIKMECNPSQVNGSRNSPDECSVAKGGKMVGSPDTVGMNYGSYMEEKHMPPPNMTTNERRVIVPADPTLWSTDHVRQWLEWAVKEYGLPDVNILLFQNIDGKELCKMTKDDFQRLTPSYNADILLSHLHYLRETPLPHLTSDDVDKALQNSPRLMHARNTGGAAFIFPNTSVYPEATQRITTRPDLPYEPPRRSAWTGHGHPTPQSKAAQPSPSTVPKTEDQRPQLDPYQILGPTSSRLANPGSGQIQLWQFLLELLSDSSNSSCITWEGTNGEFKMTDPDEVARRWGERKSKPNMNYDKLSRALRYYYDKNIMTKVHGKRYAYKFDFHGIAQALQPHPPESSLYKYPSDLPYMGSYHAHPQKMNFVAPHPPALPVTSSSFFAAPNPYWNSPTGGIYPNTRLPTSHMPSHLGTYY
# Procedure, shortened: as §1
# ELF1 = ELF1 (Homo sapiens, UniProt P32519 1-619)
# Chain of ELF1 (P32519 whole entry): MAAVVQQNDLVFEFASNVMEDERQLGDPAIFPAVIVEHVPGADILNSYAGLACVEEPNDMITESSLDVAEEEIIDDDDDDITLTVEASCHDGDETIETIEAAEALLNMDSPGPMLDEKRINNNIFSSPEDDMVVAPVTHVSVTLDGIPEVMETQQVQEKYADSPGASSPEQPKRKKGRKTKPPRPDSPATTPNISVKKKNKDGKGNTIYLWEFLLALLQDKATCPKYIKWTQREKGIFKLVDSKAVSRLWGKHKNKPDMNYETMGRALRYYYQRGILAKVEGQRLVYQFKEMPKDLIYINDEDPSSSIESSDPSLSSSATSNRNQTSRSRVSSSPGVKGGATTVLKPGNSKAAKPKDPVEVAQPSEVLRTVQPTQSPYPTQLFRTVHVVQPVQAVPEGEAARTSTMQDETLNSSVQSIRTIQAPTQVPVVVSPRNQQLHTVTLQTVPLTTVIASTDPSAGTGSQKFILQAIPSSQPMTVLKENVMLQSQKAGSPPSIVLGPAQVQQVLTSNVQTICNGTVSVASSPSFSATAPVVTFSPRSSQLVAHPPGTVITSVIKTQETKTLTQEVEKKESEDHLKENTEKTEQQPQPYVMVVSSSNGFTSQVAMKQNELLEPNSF
# Procedure, shortened: as §1
# EHF = target: T5, EHF (Homo sapiens, UniProt Q9NZC4 1-300)
# T5 sequence: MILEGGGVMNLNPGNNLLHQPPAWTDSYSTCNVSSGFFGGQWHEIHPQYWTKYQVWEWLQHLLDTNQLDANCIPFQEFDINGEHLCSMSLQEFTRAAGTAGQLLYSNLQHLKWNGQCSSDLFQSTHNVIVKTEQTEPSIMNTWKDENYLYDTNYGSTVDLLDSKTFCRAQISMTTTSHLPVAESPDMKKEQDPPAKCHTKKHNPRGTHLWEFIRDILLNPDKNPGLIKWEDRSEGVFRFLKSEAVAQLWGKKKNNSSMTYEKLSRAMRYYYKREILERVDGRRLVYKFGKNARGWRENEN
# Procedure, shortened: as §1
# SPI1 = SPI1 (Homo sapiens, UniProt P17947 1-270)
# Procedure, shortened: as §1
# SPIB = SPIB (Homo sapiens, UniProt Q01892 1-262)
# Chain of SPIB (Q01892 whole entry): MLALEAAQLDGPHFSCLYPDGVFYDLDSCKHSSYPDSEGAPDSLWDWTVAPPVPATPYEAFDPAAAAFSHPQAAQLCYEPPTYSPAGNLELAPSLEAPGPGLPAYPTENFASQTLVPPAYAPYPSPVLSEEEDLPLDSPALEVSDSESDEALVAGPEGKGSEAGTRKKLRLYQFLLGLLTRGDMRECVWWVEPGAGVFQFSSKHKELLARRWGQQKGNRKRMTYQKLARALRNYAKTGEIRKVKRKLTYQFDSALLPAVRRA
# Procedure, shortened: as §1
# ELK3 = target: T6, ELK3 (Homo sapiens, UniProt P41970 1-407)
# T6 sequence: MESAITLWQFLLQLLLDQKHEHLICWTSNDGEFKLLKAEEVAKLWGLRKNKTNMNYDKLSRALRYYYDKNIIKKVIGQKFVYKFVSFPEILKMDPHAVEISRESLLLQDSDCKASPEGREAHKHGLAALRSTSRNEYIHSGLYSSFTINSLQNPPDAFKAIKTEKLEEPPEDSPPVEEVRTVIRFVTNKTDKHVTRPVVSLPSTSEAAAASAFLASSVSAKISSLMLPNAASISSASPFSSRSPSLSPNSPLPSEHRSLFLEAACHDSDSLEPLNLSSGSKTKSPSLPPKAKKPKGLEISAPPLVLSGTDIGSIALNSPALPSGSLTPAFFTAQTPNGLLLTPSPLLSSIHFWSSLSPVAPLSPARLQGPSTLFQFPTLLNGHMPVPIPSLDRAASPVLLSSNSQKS
# Procedure, shortened: as §1
sequence,measurement,setting,value
ATGTTT,binding signal,FLI1,"1.48 fold enrichment (6-mer frequency, TF over GST control)"
same,binding signal,ELK1,"1.37 fold enrichment (6-mer frequency, TF over GST control)"
same,binding signal,GABPA,"1.36 fold enrichment (6-mer frequency, TF over GST control)"
same,binding signal,ERG,"1.39 fold enrichment (6-mer frequency, TF over GST control)"
same,binding signal,ELF1,"1.41 fold enrichment (6-mer frequency, TF over GST control)"
same,binding signal,EHF,"1.41 fold enrichment (6-mer frequency, TF over GST control)"
same,binding signal,SPI1,"1.33 fold enrichment (6-mer frequency, TF over GST control)"
same,binding signal,SPIB,"1.38 fold enrichment (6-mer frequency, TF over GST control)"
same,binding signal,ELK3,"1.43 fold enrichment (6-mer frequency, TF over GST control)"
